For 27 compounds, Potency results are on record in PubChem BioAssay AID1671193 (National Center for Advancing Translational Sciences (NCATS), 2021).

Among all 150,000 compounds or so, about 180 (0.12%) were called active. Where a call stands in place of a potency, no number is given. Roughly 6% stayed inconclusive and do not appear here. This is one part of a sample in which actives are shown more often than they occur. Calls follow the shape of the dose curve; as a rule, active = well fitted cell-killing curve with a large enough effect; inconclusive = small, poorly fitted or top-dose-only effect, or effect the other way; inactive = flat fitted curve, though single readings scatter.
Potency is read from the fitted curve at half-maximal effect.

The assay can be described thus: GF-AFC viability counterscreen for inhibitors of alpha-synuclein gene (SNCA) expression. Also: nearly all actives have a fitted effect of over 30% in size. The following applies: HEK-293-SNCA-luc viability, GF-AFC fluorescence, 24 h; series mostly up to 57.1 µM. From the text:
Assay Submitter (PI): Daniel R. Scoles Ph.D.
Department of Neurology, University of Utah, Salt Lake City, Utah
Accumulation of alpha-synuclein is a main underlying pathological feature of Parkinson's disease (PD) and alpha-synucleinopathies, for which lowering expression of the alpha-synuclein gene (SNCA) is a potential therapeutic avenue. Using a cell-based luciferase reporter of SNCA expression we performed a quantitative high throughput screen (qHTS) of 155,885 compounds in dose response. The screening assay was generated using genome editing to insert the luciferase gene downstream and in frame of the SNCA gene in HEK-293 cells (1). A viability counterscreen using GF-AFC was used to eliminate cytotoxic and false positive compounds. After in silico analysis (clustering, removal of frequent hitter nuisance chemotypes), inhibitor compounds from the primary screen were selected for follow up and re-tested at 11-doses in the SNCA-luc cells (luciferase and GF-AFC confirmation), and in CMV-luc expressing cell line to flag general transcriptional repressors.
Described herein are the results of the GF-AFC viability counterscreen for SNCA inhibitors; inactivity (no decrease in fluorescence signal, not cytotoxic) is the desired output for this assay.
1. Dansithong, W., Paul, S., Scoles, D. R., Pulst, S. M., and Huynh, D. P. (2015) Generation of SNCA Cell Models Using Zinc Finger Nuclease (ZFN) Technology for Efficient High-Throughput Drug Screening. PLoS ONE 10, e0136930.
SEQUENCE No. (e.g., 1, 2, 3, etc.); […] (e.g., Cells, Incubation, Reagent, etc.); VALUE; DESCRIPTION
1; Cells; 4 uL; Dispense 1500 HEK-293-SNCA-luc cells/well into Greiner 1536-well white / solid bottom tissue culture treated plate. The plate was covered with metal lids with gas-exchange holes.
2; Incubate; 24 hours; Incubate at 37C, 5% CO2, 95% RH.
3; Compounds; 23 nL; Compounds and controls were transferred via a Kalypsys Pin Tool (Wako USA) equipped with a 1536-slotted pin array. The plate was covered with metal lids with gas-exchange holes.
4; Incubate; 24 hours; Incubate at 37C, 5% CO2, 95% RH.
5; Dispense; 1 uL; Dispense Gly-Phe-7-amino-4-trifluoromethylcoumarin (GF-AFC, prepared at 125 uM in PBS) was added. The plate was covered with metal lids with gas-exchange holes.
6; Incubate; 30 min; Incubate at 37C, 5% CO2.
7; Detector; Fluorescence; Measure fluorescence with ViewLux microplate reader (PerkinElmer) equipped with 405/10 excitation and 540/25 emission filters.
8; Dispense; 3 uL; Dispense ONE-Glo ([…]) lucifase detection reagent was added to each well. Plates were covered with metal lids with gas-exchange holes.
9; Incubate; 15 min; Incubate at room temperature.
10; Detector; Luminescence; Measure luminescence with ViewLux microplate reader (PerkinElmer) equipped with clear filters.
NOTES (numbers refer to sequence above)
1; HEK-293-SNCA-luc were cultured and suspended in phenol-red free DMEM (4.5 g/L glucose, 25 mM HEPES, cat #21063 (Thermo)).
3; Compounds were added to the assay plate in an 11-point intra plate dose response, 1:3 titration in DMSO with a final concentration range of […]. Vehicle-only plates, with DMSO being pin-transferred to every well, were inserted at the beginning of screening runs to confirm expected assay performance. Activity was normalized to wells containing medium only (-100% activity, full inhibition) and SNCA-luc cells treated with DMSO vehicle control (0% activity), contained on the same plate as test samples.
10; Signals were analyzed, and dose-response curves were fit using the Hill equation. Compounds in curve classes -1.1, -1.2, -2.1, -2.2 in the SNCA-luc assay were considered active. Compounds were eliminated from further consideration if also active (curve class -1.1, -1.2, -1.3, -1.4, -2.1, -2.2, -2.3, -2.4) in the GF-AFC cytotoxicity assay.
For `O=C(NCc1ccnc2[nH]ccc12)c1ccccn1`, the Potency entry is “inactive”.
The result for `CN(Cc1ccsc1)C(=O)C1CCCN(C2CCN(C(=O)C3CC3)CC2)C1` (configuration not stated) reads “inactive”.
The result for `O=C1CCC2(C(=O)NCc3cccc(F)c3)CCC=C2N1C1CCCC1` (configuration not stated) reads “inactive”.
The result for `O=C1CC(c2ccccc2)N(Cc2cn[nH]c2-c2ccc(F)cc2)CCCCCN1` (configuration not stated) reads “inactive”; that for `CSCC(=O)N1CCC2(CC1)CC(c1ccccc1)CN(C)C2` (configuration not stated), “inactive”.
Consider `O=C(Nc1cccc(Cl)c1)C1CCCN(c2ccnc3ccnn23)C1` (configuration not stated), for which the Potency entry was “inactive”.
The result for `COC(=O)[C@@H]1Cc2c([nH]c3ccccc23)[C@H]2C[C@@H](NCCN3CCOCC3)C[C@@H](c3ccccc3)N21` reads “inactive”; that for `c1cn(-c2ccc(N3CCCCCC3)nc2)c(-c2cc3n(n2)CCCNC3)n1`, “inactive”; that for `CC1=C[C@@H](CNC(C)C)[C@H](C(C)C)C[C@H]1Cc1nnc(-c2ccncc2)o1`, “inactive”.
With `CCOC(=O)C1CCN(C(=O)C2CCc3nnc(CN[S+](C)(=O)[O-])n32)CC1` (configuration not stated) the entry was “inactive”; with `Cc1ccc(NC(=O)c2nc(S(=O)(=O)Cc3cccc(C)c3)ncc2Cl)cc1`, 28.2 µM (active); with `COCCC1(NS(C)(=O)=O)CCN(C(=O)c2ccc(OC)nc2OC)CC1`, “inactive”.
The result for `O=c1c2nc(OCc3ccc(-n4cccn4)cc3)ccc2ncn1Cc1ccccc1` reads “inactive”; that for `COCCN1C(=O)c2cccn2CC1CNC(=O)CCc1nc(-c2ccccc2)no1` (configuration not stated), “inactive”; that for `CC1(c2ccccc2)N(Cc2ccc(O)cc2)C(=O)OC12CCN(Cc1ccc(C#N)cc1)CC2` (configuration not stated), “inactive”.
As for `O=C(c1ccoc1)N1CCC(N2C(=O)[C@H]3CN(Cc4ccccc4)C[C@H]3C2=O)CC1`, the Potency result is “inactive”.
With `Cc1cccc(N2Cc3c(NCCCN4CCCCC4)ncnc3N(C)CC2=O)c1` the entry was “inactive”; with `CC(NC(=O)c1ccc(OC(F)(F)F)cc1)C(=O)N1CCN(c2ccccn2)CC1` (configuration not stated), “inactive”.
In the case of `COCCOC1CN(C2CCN(S(=O)(=O)c3cccs3)CC2)C12CCCCC2` (configuration not stated), the Potency result is “inactive”.
For the compound `CCCNC(=O)N1CCC2(CC1)CC(C(=O)N1CCOCC1)N(C)C2` (configuration not stated), the Potency result is “inactive”.
The result for `CCCCS(=O)(=O)N1CCCC(Cn2c(C3CC3)nc3cccnc32)C1` (configuration not stated) reads “inactive”; that for `COc1cccc(-c2cccc(CN3CCCC3C(=O)NCC(C)C)c2)c1` (configuration not stated), “inactive”.
With `COCC1CN(C2CCC2)CC12CCN(C(=O)c1ccc(C)s1)CC2` (configuration not stated) the entry was “inactive”; with `O=C(CCc1ccccc1)Nc1ccc([C@@H](O)[C@H]2COCC(=O)N2Cc2ccccc2F)cc1`, “inactive”.
With `CCOc1ccc(N(Cc2ccccc2)C(=O)c2nc(SCC)ncc2Cl)cc1` the entry was “inactive”; with `Oc1ccccc1CN1CCC(O)(c2csc(CN3CCN(c4ccccn4)CC3)n2)CC1`, “inactive”; with `Cc1cc(N2CCC3(CC2)CC(c2ccccc2)C(=O)N3C)ncn1` (configuration not stated), “inactive”.
